Structures can show the parent of a compound that is named as a salt. ± gives the standard deviation of the averaged measurements.
System: E. coli TESEC Mtb Alr
Assay: growth (OD600 after 10 h); higher = more growth (less inhibition)
Settings: compound 0.1 mM
Procedure: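 TESEC Mtb Alr E. coli, or the Alr+ wild-type control, in 384-well plates with Prestwick library compounds at 0.1 mM and 1% DMSO, across arabinose induction levels of 1E3 to 1E7 nM. Growth is read as OD600 after 10 h at 37 °C in triplicate biological replicates.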

[1] = arabinose 1000 nM, raw OD600 reference: median of DMSO wells 0.294, cell-free background 0.041
[2] = arabinose 10000 nM, raw OD600 reference: median of DMSO wells 0.264, cell-free background 0.041
[3] = arabinose 100000 nM, raw OD600 reference: median of DMSO wells 0.201, cell-free background 0.041
[4] = arabinose 1000000 nM, raw OD600 reference: median of DMSO wells 0.193, cell-free background 0.041
[5] = arabinose 10000000 nM, raw OD600 reference: median of DMSO wells 0.146, cell-free background 0.041

Compound | growth [1] | growth [2] | growth [3] | growth [4] | growth [5]
C(=C\c1ccccc1)/CN1CCN(C(c2ccccc2)c2ccccc2)CC1 [Cinnarizine] | 0.246 ± 0.015 | 0.251 ± 0.014 | 0.18 ± 0.011 | 0.147 ± 0.0054 | 0.149 ± 0.0039
Cc1c(NC(C)C)c(=O)n(-c2ccccc2)n1C [Isopyrin hydrochloride] | 0.304 ± 0.017 | 0.265 ± 0.004 | 0.229 ± 0.0067 | 0.211 ± 0.0094 | 0.141 ± 0.0042
Cc1ncc(CO)c(CO)c1O [Pyridoxine hydrochloride] | 0.302 ± 0.013 | 0.2532 ± 0.0016 | 0.238 ± 0.034 | 0.174 ± 0.0032 | 0.168 ± 0.017
CN1CCCN(C(c2ccccc2)c2ccc(Cl)cc2)CC1 (stereo not given) [Homochlorcyclizine dihydrochloride] | 0.137 ± 0.082 | 0.169 ± 0.0051 | 0.09 ± 0.04 | 0.0532 ± 0.00092 | 0.0545 ± 0.00056
Cc1c(C)c2c(c(C)c1O)CCC(C)(C(=O)O)O2 (stereo not given) [Trolox] | 0.295 ± 0.0077 | 0.255 ± 0.0029 | 0.209 ± 0.031 | 0.1784 ± 0.0016 | 0.143 ± 0.0045
CN(C)CCC(c1ccc(Br)cc1)c1ccccn1 (stereo not given) [Brompheniramine maleate] | 0.293 ± 0.0063 | 0.264 ± 0.0057 | 0.209 ± 0.037 | 0.162 ± 0.0032 | 0.15 ± 0.008
Clc1ccc(COC(Cn2ccnc2)c2ccc(Cl)cc2Cl)c(Cl)c1 (stereo not given) [Miconazole] | 0.201 ± 0.11 | 0.03953 ± 0.00021 | 0.0741 ± 0.0079 | 0.03923 ± 0.00025 | 0.141 ± 0.061
COCCOC(=O)C1=C(C)NC(C)=C(C(=O)OC/C=C/c2ccccc2)C1c1cccc([N+](=O)[O-])c1 (stereo not given) [Cilnidipine] | 0.333 ± 0.0093 | 0.304 ± 0.028 | 0.195 ± 0.022 | 0.14 ± 0.015 | 0.164 ± 0.0066
